# From PubChem BioAssay (Tox21)
# “And” between values parts separate entries of the source, which are not always exact repeats. Identical values can stand only once. Inconclusive results are not listed. Entries that show only a call come without a potency. More than one record can exist for a structure, and the calls need not agree. The source made the active and inactive calls. Unless noted, calls follow the shape of the full dose curve.
# Columns and labels:
# [1] = Nuclear factor erythroid 2-related factor 2/antioxidant responsive element (Nrf2/ARE) small molecule agonists: qHTS cell viability counter screen in human keratinocytes (AID 1919968; active = well fitted curve in the direction sought with a large enough effect in the repeat runs; an effect the other way counts as inactive or inconclusive; also: nearly all actives have a fitted effect of over 55% in size; also: potency is read from the fitted curve at half-maximal effect)
# How it was run: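 In human HaCaT keratinocytes stably expressing an ARE-driven luciferase, compound exposure lasted 23 h at 37 C under 5% CO2. Viable cells are quantified with a protease-based fluorogenic reagent (CellTiter-Fluor) read 1 h after addition.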
# [2] = target: Gonadotropin-releasing hormone receptor (Homo sapiens) (UniProt P30968); assay: Human gonadotropin-releasing hormone receptor (GnRHR) small molecule agonists, calcium flux assay in GnRHR-HEK293 cells (AID 1920063); also: nearly all actives have a fitted effect of over 35% in size
# How it was run: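 Intracellular calcium rise is the read-out: engineered human GnRHR HEK293 cells, dye-loaded, are exposed to DMSO-dissolved compounds and fluorescence at Ex/Em 480/540 is tracked for 3 min.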
# [3] = target: KiSS-1 receptor (Homo sapiens) (UniProt Q969F8); assay: Human kisspeptin (KISS1R) small molecule agonists, calcium flux assay in KISS1R-HEK293 cells (AID 1920064; active = well fitted curve in the direction sought with a large enough effect in the repeat runs; an effect the other way counts as inactive or inconclusive)
# How it was run: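 Concentration-response testing used 15 concentrations in triplicate on human KISS1R-expressing HEK293 cells. Calcium-dependent fluorescence (Ex/Em 480/540) was followed kinetically for 3 min after compound transfer.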
# [4] = G protein-coupled receptor (GPCR) small molecule agonists, calcium flux assay: HEK293 wild type cell line counter screen (AID 1920065)
# How it was run: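 Fluorescence intensity signals activation. After overnight (18 h) culture and a 1 h calcium dye load at 37 C, compounds are added by pin tool and the plate read at 480/540 nm for 3 min in 1 s steps.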
# [5] = p53 small molecule agonists, cell-based qHTS assay with human liver microsomes (AID 1963577)
# How it was run: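 Cells carrying a p53-responsive bla reporter were rested 5 h (37 C, 5% CO2) before compound transfer. Human liver microsomes plus NADPH, 0.5 mg/mL final apiece, supplied metabolism during the 16 h 37 C exposure.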
# [6] = p53 small molecule agonists, cell-based qHTS assay with rat liver microsomes (AID 1963578)
# How it was run: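 Fluorescence from a beta-lactamase reporter under a p53 response element was measured after cells had been incubated 16 h at 37 C with test compound and rat liver microsomes plus NADPH (0.5 mg/mL final each).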
# [7] = p53 small molecule agonists, cell-based qHTS assay with human liver microsomes: qHTS cell viability counter screen (AID 1963579); also: nearly all actives have a fitted effect of over 45% in size; also: potency is read from the fitted curve at half-maximal effect
# How it was run: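 Seed p53RE-bla cells at 4,000 per well; incubate 5 h at 37 C; add compound, human liver microsomes and NADPH; incubate 16 h at 37 C; add CellTiter-Glo; after 30 min at room temperature, read luminescence.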
# [8] = p53 small molecule agonists, cell-based qHTS assay with rat liver microsomes: qHTS cell viability counter screen (AID 1963580); also: nearly all actives have a fitted effect of over 45% in size; also: potency is read from the fitted curve at half-maximal effect
# How it was run: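 Cytotoxicity counter screen: intracellular ATP read by CellTiter-Glo luminescence in the p53 reporter wells. HCT-116 p53RE-bla cells were treated for 16 h at 37 C alongside rat liver microsomes and NADPH, each 0.5 mg/mL final.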
# [9] = p53 small molecule agonists, cell-based qHTS assay: qHTS cell viability counter screen (AID 1963581); also: nearly all actives have a fitted effect of over 45% in size; also: potency is read from the fitted curve at half-maximal effect
# How it was run: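 Luminescence from CellTiter-Glo, reflecting ATP content, serves as the cytotoxicity measure; it is taken after the 2 h reporter substrate step in HCT-116 p53RE-bla cells dosed for 16 h at 37 C.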
# [10] = target: 5-hydroxytryptamine receptor 2A (Homo sapiens) (UniProt P28223); assay: 5-hydroxytryptamine receptor 2A (HTR2A) small molecule antagonists, cell-based qHTS assay (AID 1963586); also: nearly all actives have a fitted effect of over 45% in size
# How it was run: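 CHO cells stably expressing human HTR2A were plated for 18 h at 37 C, then loaded with calcium dye for 1 h. Compounds were preincubated 5 min at room temperature before DOI (4 nM solution) was added. Kinetic fluorescence was read for 3 min.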
# [11] = target: 5-hydroxytryptamine receptor 2A (Homo sapiens) (UniProt P28223); assay: 5-hydroxytryptamine receptor 2A (HTR2A) small molecule agonists, cell-based qHTS assay (AID 1963587); also: nearly all actives have a fitted effect of over 30% in size
# How it was run: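 Kinetic calcium-flux fluorescence (2 min, 1 sec intervals) after compound addition in agonist mode. HTR2A-CHO cells were cultured 18 h, then dye-loaded 1 h at 37 C.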
# [12] = target: Muscarinic acetylcholine receptor M1 (Homo sapiens) (UniProt P11229); assay: Cholinergic receptor muscarinic 1 (CHRM1) small molecule agonists, cell-based qHTS assay (AID 1963589); also: nearly all actives have a fitted effect of over 35% in size
# How it was run: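 Fluorescent calcium dye reports M1 activation in stably transfected CHO cells. Compounds, 15 concentrations, added after 1 h dye loading at 37 C; kinetic reading at 1 sec intervals.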
# [13] = target: Beta-2 adrenergic receptor (Homo sapiens) (UniProt P07550); assay: Adrenergic beta2 receptor (ADRB2) small molecule antagonists, cell-based qHTS assay (AID 1963592); also: series mostly up to about 92 µM; nearly all actives have a fitted effect of over 50% in size
# How it was run: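 Assay format: CHO-ADRB2 cells, 18-20hr seeding at 37C/5% CO2, then compound plus 1nM isoproterenol agonist mix for 0.5hr RT. Homogeneous time-resolved fluorescence cAMP detection after 1hr, expressed as 665/615 nm ratio.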
# [14] = target: Beta-2 adrenergic receptor (Homo sapiens) (UniProt P07550); assay: Adrenergic beta2 receptor (ADRB2) small molecule agonists, cell-based qHTS assay (AID 1963593);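 also: CHO cells stably overexpressing human ADRB2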
# How it was run: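 CHO cells stably over-expressing ADRB2 were plated overnight at 37C, then dosed with compounds plus a stimulation mix containing 100uM IBMX and 25uM Ro-20-1724 for 0.5hr at room temperature. cAMP was measured by HTRF competition, 1hr.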
# [15] = target: D(2) dopamine receptor (Homo sapiens) (UniProt P14416); assay: Dopamine D2 receptor (DRD2) small molecule agonists, cell-based qHTS assay (AID 1963594); also: nearly all actives have a fitted effect of over 35% in size
# How it was run: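 cAMP accumulation in DRD2-HEK293 cells measured by HTRF after 1 h detection; compounds added 10 min before NKH477 (200nM […]) forskolin-analogue stimulation, 30 min at room temperature, with Ro20-1724 present at 0.1 mM final.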
# [16] = target: D(2) dopamine receptor (Homo sapiens) (UniProt P14416); assay: Dopamine D2 receptor (DRD2) small molecule antagonists, cell-based qHTS assay (AID 1963595; active = well fitted inhibition curve with a large enough effect in the signal ratio in the repeat runs, with a control signal flat; the % refers to the signal ratio)
# How it was run: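 HEK293 cells stably expressing DRD2 were preincubated with 0.1 mM Ro20-1724, then with compound for 10 min at room temperature. Cells were stimulated with 200 nM NKH477 plus 12 nM quinpirole for 30 min, and cAMP was read by HTRF.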
# [17] = p53 small molecule agonists, cell-based qHTS assay (AID 1963582; active = well fitted activation curve with a large enough effect in the signal ratio in the repeat runs, not every such curve was filed as active; the % refers to the signal ratio)
# How it was run: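 After plating, p53RE-bla cells sat 5 h in the incubator; compounds or DMSO vehicle were pinned in; a 16 h incubation at 37 C followed; FRET substrate was added and, 2 h later at RT, fluorescence was measured.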
# [18] = target: Muscarinic acetylcholine receptor M1 (Homo sapiens) (UniProt P11229); assay: Cholinergic receptor muscarinic 1 (CHRM1) small molecule antagonists, cell-based qHTS assay (AID 1963588); also: nearly all actives have a fitted effect of over 40% in size
# How it was run: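 Compounds were tested at 15 concentrations in three independent runs. Dye-loaded CHRM1-CHO cells were exposed 5 min at room temperature before stimulation by acetylcholine added at 50nM. Intracellular calcium was read kinetically on FDSS for 3 min.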
# [19] = cAMP Responsive Elements (CRE) small molecule agonists, cell-based qHTS assay (AID 1963590)
# How it was run: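 Compound exposure lasted 3 h at 37 C/5% CO2 in CRE-bla HEK 293T cells grown in assay medium with 10% dialyzed FBS and 25 mM HEPES. Reporter signal came from LiveBLAzer B/G FRET substrate, 2 h, room temperature.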
# [20] = cAMP Responsive Elements (CRE) small molecule antagonists, cell-based qHTS assay (AID 1963591; active = well fitted inhibition curve with a large enough effect in the signal ratio in the repeat runs, not every such curve was filed as active; the % refers to the signal ratio)
# How it was run: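 Stimulation used NKH477 at a final 0.25 uM for 3 h in compound-treated CRE-bla HEK293T cells, seeded 18 h beforehand. Reporter activity was measured with LiveBLAzer B/G FRET substrate after 2 h at room temperature.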
# Sequence of Beta-2 adrenergic receptor (Homo sapiens) (P07550 whole entry, looked up): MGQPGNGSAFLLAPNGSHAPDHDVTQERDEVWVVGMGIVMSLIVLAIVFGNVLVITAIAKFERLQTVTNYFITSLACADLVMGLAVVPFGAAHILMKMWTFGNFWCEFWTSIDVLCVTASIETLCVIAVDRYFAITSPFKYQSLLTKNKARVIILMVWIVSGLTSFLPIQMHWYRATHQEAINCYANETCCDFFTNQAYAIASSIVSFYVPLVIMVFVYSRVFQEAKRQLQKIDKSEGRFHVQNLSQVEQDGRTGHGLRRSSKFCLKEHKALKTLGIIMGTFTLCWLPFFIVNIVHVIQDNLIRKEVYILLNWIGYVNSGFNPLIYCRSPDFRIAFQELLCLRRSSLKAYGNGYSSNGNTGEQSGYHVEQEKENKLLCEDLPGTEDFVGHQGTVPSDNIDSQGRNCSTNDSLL
# Sequence of Muscarinic acetylcholine receptor M1 (Homo sapiens) (P11229 whole entry, looked up): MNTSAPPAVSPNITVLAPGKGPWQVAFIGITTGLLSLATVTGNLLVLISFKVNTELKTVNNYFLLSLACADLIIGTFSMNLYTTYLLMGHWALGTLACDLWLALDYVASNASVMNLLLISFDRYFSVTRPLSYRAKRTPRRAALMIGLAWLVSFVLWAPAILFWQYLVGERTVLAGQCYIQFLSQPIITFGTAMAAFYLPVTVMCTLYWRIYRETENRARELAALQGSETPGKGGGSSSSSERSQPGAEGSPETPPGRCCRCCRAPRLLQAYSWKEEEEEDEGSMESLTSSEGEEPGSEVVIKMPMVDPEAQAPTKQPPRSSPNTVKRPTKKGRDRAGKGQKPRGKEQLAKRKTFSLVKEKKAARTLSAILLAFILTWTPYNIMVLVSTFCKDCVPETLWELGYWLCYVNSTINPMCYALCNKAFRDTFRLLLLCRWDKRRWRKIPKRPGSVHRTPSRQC
# Sequence of D(2) dopamine receptor (Homo sapiens) (P14416 whole entry, looked up): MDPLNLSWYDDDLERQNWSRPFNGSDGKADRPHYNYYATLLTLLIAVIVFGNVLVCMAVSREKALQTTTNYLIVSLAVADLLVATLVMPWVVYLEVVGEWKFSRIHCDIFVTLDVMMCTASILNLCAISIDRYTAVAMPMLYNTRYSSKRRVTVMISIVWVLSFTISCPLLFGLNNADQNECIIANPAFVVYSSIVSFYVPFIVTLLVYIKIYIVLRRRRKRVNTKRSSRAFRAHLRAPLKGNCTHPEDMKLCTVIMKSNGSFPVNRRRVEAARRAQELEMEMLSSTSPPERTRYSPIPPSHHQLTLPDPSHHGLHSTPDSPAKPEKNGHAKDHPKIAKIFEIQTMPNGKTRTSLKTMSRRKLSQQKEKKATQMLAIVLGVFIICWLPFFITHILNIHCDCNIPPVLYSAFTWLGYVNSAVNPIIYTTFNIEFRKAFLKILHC
# Sequence of Gonadotropin-releasing hormone receptor (Homo sapiens) (P30968 whole entry, looked up): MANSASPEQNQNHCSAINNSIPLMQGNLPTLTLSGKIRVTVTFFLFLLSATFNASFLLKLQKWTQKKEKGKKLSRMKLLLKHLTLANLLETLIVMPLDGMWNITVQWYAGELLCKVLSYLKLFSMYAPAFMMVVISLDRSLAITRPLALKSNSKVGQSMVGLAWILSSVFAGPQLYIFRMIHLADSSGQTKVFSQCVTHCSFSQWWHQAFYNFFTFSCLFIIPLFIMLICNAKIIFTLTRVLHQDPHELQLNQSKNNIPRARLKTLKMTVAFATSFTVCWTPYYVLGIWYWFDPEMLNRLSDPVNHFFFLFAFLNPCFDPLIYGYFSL
# Sequence of 5-hydroxytryptamine receptor 2A (Homo sapiens) (P28223 whole entry, looked up): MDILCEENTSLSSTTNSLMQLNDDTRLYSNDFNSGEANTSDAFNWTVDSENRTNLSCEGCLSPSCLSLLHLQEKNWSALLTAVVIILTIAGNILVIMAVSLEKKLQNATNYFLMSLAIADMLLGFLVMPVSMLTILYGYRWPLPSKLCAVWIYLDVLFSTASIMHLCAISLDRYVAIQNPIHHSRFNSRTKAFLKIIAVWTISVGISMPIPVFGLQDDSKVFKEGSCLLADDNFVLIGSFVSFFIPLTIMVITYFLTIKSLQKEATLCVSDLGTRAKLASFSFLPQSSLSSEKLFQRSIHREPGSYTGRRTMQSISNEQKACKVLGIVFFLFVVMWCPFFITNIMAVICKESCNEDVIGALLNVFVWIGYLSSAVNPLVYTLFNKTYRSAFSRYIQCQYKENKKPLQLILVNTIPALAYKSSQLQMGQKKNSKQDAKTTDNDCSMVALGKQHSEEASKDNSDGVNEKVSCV
# Sequence of KiSS-1 receptor (Homo sapiens) (Q969F8 whole entry, looked up): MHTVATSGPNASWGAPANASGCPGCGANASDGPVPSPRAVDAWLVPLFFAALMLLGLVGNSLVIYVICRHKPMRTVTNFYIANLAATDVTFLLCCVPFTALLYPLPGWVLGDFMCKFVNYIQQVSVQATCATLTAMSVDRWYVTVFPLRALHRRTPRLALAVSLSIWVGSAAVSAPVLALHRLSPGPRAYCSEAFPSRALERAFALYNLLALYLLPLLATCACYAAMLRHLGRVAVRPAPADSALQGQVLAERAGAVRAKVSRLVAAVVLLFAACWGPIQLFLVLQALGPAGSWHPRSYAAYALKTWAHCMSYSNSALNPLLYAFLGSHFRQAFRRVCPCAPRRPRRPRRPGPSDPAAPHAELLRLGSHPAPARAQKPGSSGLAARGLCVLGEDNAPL
SMILES,Potency [1],Potency [2],Potency [3],Potency [4],Potency [5],Potency [6],Potency [7],Potency [8],Potency [9],Potency [10],Potency [11],Potency [12],Potency [13],Potency [14],Potency [15],Potency [16],Potency [17],Potency [18],Potency [19],Potency [20]
CCCCCCCCCCn1cc[n+](C)c1,inactive and 61.4 µM (active) and 30.6 µM (active),inactive,inactive,inactive,inactive,inactive,46.2 µM (active) and inactive,36.7 µM (active) and inactive,inactive,inactive,inactive,inactive,inactive,inactive,inactive,inactive,–,–,–,–
CON(C)C(=O)Nc1ccc(Cl)c(Cl)c1,inactive,–,inactive,inactive,inactive,inactive,inactive,inactive,inactive,inactive,inactive,inactive,inactive,inactive,inactive,inactive,inactive,inactive,inactive,inactive
[Cd+2].[Cl-].[Cl-],27.5 µM (active) and 43.3 µM (active),inactive,–,inactive,–,–,inactive,inactive,36.7 µM (active),inactive,inactive,inactive,inactive,–,–,–,–,inactive,inactive,–
COP(=O)(OC)OC=C(Cl)Cl,inactive,inactive,inactive,inactive,–,–,inactive,412 nM (active) and inactive,inactive,–,–,–,inactive,–,inactive,inactive,–,–,inactive,inactive
S=C1NCCN1,inactive,–,inactive,inactive,inactive,inactive,inactive,–,inactive,inactive,inactive,inactive,inactive,–,inactive,inactive,inactive,inactive,inactive,inactive
CCNc1nc(Cl)nc(NC(C)(C)C#N)n1,–,inactive,inactive,inactive,inactive,inactive,inactive,inactive,inactive,inactive,inactive,inactive,inactive,inactive,inactive,inactive,inactive,inactive,inactive,inactive
CCn1cc[n+](C)c1C,inactive,inactive,inactive,inactive,–,–,inactive,inactive,–,–,inactive,inactive,inactive,inactive,inactive,inactive,–,inactive,inactive,inactive
C[N+](C)(C)CC(=O)O,inactive,inactive,inactive,inactive,–,–,inactive,inactive,inactive,inactive,inactive,inactive,inactive,inactive,inactive,inactive,–,inactive,inactive,inactive
CCCCn1cc[n+](C)c1,inactive,inactive,–,inactive,–,–,inactive and 40.8 µM (active),inactive,inactive,inactive,inactive,inactive,inactive,inactive,inactive,inactive,–,inactive,inactive,inactive
N#CCC#N,–,inactive,inactive,inactive,inactive,inactive,inactive,inactive,inactive,inactive,inactive,inactive,inactive,inactive,inactive,inactive,inactive,inactive,inactive,inactive
C[N+](C)(C)CC(=O)[O-],inactive,inactive,inactive,inactive,–,–,inactive,inactive,inactive,inactive,inactive,inactive,inactive,inactive,inactive,inactive,–,inactive,inactive,inactive
CC[N+](CC)(CC)CC,inactive,inactive,inactive,inactive,–,–,inactive,inactive,inactive,–,inactive,inactive,–,inactive,inactive,inactive,–,inactive,inactive,inactive
Cl,inactive,inactive,inactive,inactive,–,–,inactive,inactive,inactive,inactive,inactive,inactive,inactive,inactive,inactive,inactive,–,inactive,inactive,inactive
CC(=O)CCC(C)=O,inactive,inactive,–,inactive,inactive,inactive,inactive,inactive,inactive,inactive,inactive,–,inactive,–,inactive,inactive,inactive,inactive,inactive,–
CNc1cnn(-c2cccc(C(F)(F)F)c2)c(=O)c1Cl,inactive,inactive,–,–,inactive,inactive,inactive,inactive,inactive,inactive,inactive,inactive,inactive,inactive,inactive,inactive,–,inactive,inactive,inactive
